# Values without a mark were called inactive. Calls of active or inactive are those of the source. The call rests on the fitted dose curve; in most records, active means well fitted curve in the direction sought with a large enough effect in the repeat runs; inconclusive means weak or mixed curves; inactive means flat fitted curve, though single readings scatter.
# Experiment: qHTS assay to test for compound auto fluorescence at 590 nm (red) in HepG2 cells (AID 720674)
# Settings: HepG2 autofluorescence, red 540/590 nm, 1 h; series mostly up to 91.3 µM; fluorescence, relative to Rose Bengal: at the top concentration
# Excerpt: U.S. Tox21 Program National Center for Advancing Translational Sciences [NCATS] NIH Chemical Genomics Center [NCGC] U.S. Environmental Protection Agency [EPA] National Institutes of Environmental Health Sciences [NIEHS] National Toxicology Program [NTP] U.S. Food and Drug Administration [FDA] Tox21 Assay Overview: Compound auto fluorescence often interferes with screening of the compound library against various biological targets and signaling pathways. Some of these compounds may have fluorophoric properties. Such properties may interfere with the assay outputs resulting in false positives and/or negatives. To decrease such complications and ensure the compound activities are relevant in terms of biological response, the Tox21 10K compound library was screened for auto fluorescence. From the fluorophores used as reporter signals in our screening assays, the auto fluorescence equivalencies of compounds against three fluorophores have been evaluated: Triamterene, Fluorescein and Rose Bengal sodium for blue, green and red fluorescence, respectively. The fluorescence intensities were measured using Excitation/Emission wavelengths at 405/460nm, 485/535nm and 540/590nm for blue, green and red labels, respectively. This assay includes the red fluorescence data.
# Tox21 Assay Protocol Summary: 2,000 HepG2 cells in 5 uL of culture medium (MEM containing 10% FBS) per well were dispensed into black wall/clear bottom 1536-well plates using a Multidrop Combi Dispenser (ThermoFisher Scientific, Waltham, MA). The assay plates were incubated overnight at 37 C to allow cell attachment to the well bottom, followed by the transfer of 23 nL compound or DMSO vehicle by a pintool work station (Kalypsys , San Diego, CA). After the assay plates were incubated for 1 hr at 37 C and 5% CO2, fluorescence intensities in the assay plates were measured by an Envision (PerkinElmer, Shelton, CT) plate reader using three labels for measuring blue, green and red fluorescence at […] 460, 535 and 590 nm respectively.
# On the % scale 0 is the no-effect control and ±100 the full control effect.
SMILES,"fluorescence, relative to Rose Bengal",outcome
CCC1(CC)C(=O)C=CNC1=O,-0.146% [at 46 µM],–
CC(C)[N+](C)(CCC(C(N)=O)(c1ccccc1)c1ccccc1)C(C)C,-0.328% [at 18.6 µM],–
CCN[C@H](C)Cc1cccc(C(F)(F)F)c1,-0.299%,–
O=c1[nH]c2ccccc2o1,-0.0625%,–
COc1cc(CC(C)N)cc(OC)c1OC (stereo not given),-0.326% [at 95.7 µM],–
BrCc1ccc(Br)cc1,0.272%,–
CON(C)C(=O)Nc1ccc(Br)cc1,0.0544%,–
O=c1[nH]oc2c1CCNC2,0.0844% [at 46 µM],–
C=C1CC[C@@]2(O)[C@H]3Cc4ccc(O)c5c4[C@@]2(CCN3CC2CC2)[C@H]1O5,-0.215% [at 46 µM],–
C=CC=O,-0.111% [at 95.7 µM],–
CCOP(=O)(CN(CCO)CCO)OCC,-0.338%,–
C=CC(=O)OCCN(C)C,-0.0243%,–
CN1COCN(Cc2cnc(Cl)s2)/C1=N\[N+](=O)[O-],-0.284%,–
BrCCc1ccccc1,-0.0292% [at 95.7 µM],–
O=C(O)CBr,-0.304%,–
C#CC(C)(C)O,0.0095% [at 95.7 µM],–
C=CCCC#N,0.283%,–
Cc1cccc2sc3nncn3c12,-0.336%,–
Oc1ccc(Cc2ccc(O)cc2)cc1,0.113%,–
CCC(=O)OC1(c2ccccc2)CCN(C)CC1,-0.171% [at 95.7 µM],–

SMILES,"fluorescence, relative to Rose Bengal",outcome
CCCCCCC(=O)CCCCCC/C=C/C[C@@H](O)[C@H](O)[C@@](N)(CO)C(=O)O,–,inactive
Cn1c(CCCC(=O)O)nc2cc(N(CCCl)CCCl)ccc21,0.103% [at 46 µM],–
ClCCCCl,0.0083% [at 95.7 µM],–
COc1cccc([C@@]2(O)CCCC[C@@H]2CN(C)C)c1,-0.258% [at 46 µM],–
CCC(C(N)=O)N1CCCC1=O (stereo not given),-0.0127% [at 46 µM],–
N#CN=C1SCCN1Cc1ccc(Cl)nc1,0.0968%,–
CCN(CC)CCOC(=O)C(O)(c1ccccc1)c1ccccc1,0.169% [at 46 µM],–
C/C(=N\NC(=O)Nc1cc(F)cc(F)c1)c1ncccc1C(=O)O,0.0605%,–
C=C(Cl)CSC(=S)N(CC)CC,-0.175% [at 95.7 µM],–
COC(=O)[C@@H](N)CCCN/C(N)=N/[N+](=O)[O-],-0.155% [at 46 µM],–
CCOP(=S)(OCC)Oc1ccc(Cl)cc1Cl,-0.291%,–
CCCOc1nn(C(=O)NS(=O)(=O)c2ccccc2C(=O)OC)c(=O)n1C,0.0189%,–
NCC1(CC(=O)O)CCCCC1,0.106% [at 18.6 µM],–
[P]#[In],-0.0615%,–
NCCOS(=O)(=O)O,-0.0914%,–
CCCN1CCC[C@@H]2Cc3[nH]ncc3C[C@H]21,-0.0864% [at 46 µM],–
CCOC(=O)NC(C)(C)Cc1ccc(Cl)cc1,-0.193% [at 46 µM],–
Nc1c(Cl)c(F)nc(OCC(=O)O)c1Cl,-0.151%,–
CCC(C)(C#N)N=NC(C)(C#N)CC (stereo not given),0.155%,–
[O-][Br+2]([O-])O,0.253% [at 46 µM],–

# Source: PubChem BioAssay (Tox21)
